The record followed here is PubChem BioAssay (NCATS).

Active and inactive are the calls of the source. The call rests on the fitted dose curve; in most records, active means well fitted inhibition curve with a large enough effect; inconclusive means small, poorly fitted or top-dose-only effect; inactive means no such curve, though single readings can be large or run the other way.

The nature of this assay: qHTS assay for measurement of the activity of small molecule inhibitors on Zika virus induced Caspase-3 activity in human astrocytoma cells (AID 1224859). The note with it: SNB-19 ZIKV-induced caspase-3/7, luminescence, 6 h; series mostly up to 45.7 µM. From the text: National Center for Advancing Translational Sciences [NCATS]
Johns Hopkins University School of Medicine
Increase in the Caspase-3 activity indicates an activation of apoptosis cell death pathway caused by Zika virus infection in certain types of neuronal cells including human neural progenitor cells (hNPCs), astrocytes, and astrocytoma cell line (SNB-19). This cell-based caspase-3 activity assay measures the increased caspase-3 activity in the astrocytoma cell line (SNB-19) after a 6-hour Zika virus infection with a luminescence readout. A decrease in the luminescence signal in this assay by small molecule treatment indicates an inhibitory effect of that small molecule on the Zika virus induced caspase-3 activity that may correlate with its effect on reduction of Zika virus caused cell death.
The medium for SNB-19 cells is composed of RPMI 1640 (ATCC, Cat.# 30-2001), 10% fetal bovine serum (FBS) (GE healthcare Life Sciences, Cat.# SH30071.03), and 1% Pen/Strep (Gibco, Cat.# 15140-122). A Caspase-Glo 3/7 assay kit (catalog number G8092; Promega, Madison, WI) was used to detect caspase-3 activity induced by Zika virus infection in human cells. The reagent mixture was reconstituted as described in the protocol from the manufacturer. Polystyrene tissue culture treated and PDL coated white plates were obtained from Greiner Bio-One (Monroe, NC). Cells were seeded in 384- or 1536-well assay plates and cultured at 37 C with 5% CO2 for 16 to 20 hours. The typical cell seeding density in the 1536-well plate assay is 250 cells/well in 3ul medium for SNB-19 cells in tissue culture treated plates. Compounds were added to cells and incubated for one hour before addition of ZIKV solution to cells (2 FFU/cell). After incubation at 37 C with 5% CO2 for 6 hours, the reagent mixture of Caspase-Glo 3/7 assay kit was added to each well, followed by incubation at room temperature for 30 minutes. The luminescence intensity of the assay plates was measured using a ViewLux plate reader (PerkinElmer). Data were normalized by using the cell-containing wells without ZIKV as a negative control (0% induction of caspase 3/7 activity) and wells containing ZIKV infected cells (Caspase-3 activity induced) as a positive control (100% induction of caspase 3 activity). The percentage inhibitions of the increased Caspase-3 activity by small molecule inhibitors were then calculated.
Background: qHTS replaces the single test concentration by a dilution series.
Consider `Cc1scc2c1N(C(=O)CN1CCN(C)CC1)c1ccccc1NC2=O`, for which the call was inactive.
As for `FC(F)(F)c1ccccc1-n1ccnc1`, the molecule was called inactive.
As for `CN(C)CC/C=C1\c2ccccc2COc2ccccc21`, the molecule was classed as inactive.
The same measure for `O=C(CCNNC(=O)c1ccncc1)NCc1ccccc1`: “inactive”.
Consider `Brc1c(NC2=NCCN2)ccc2nccnc12`, for which the molecule was called inactive.
For the molecule `Fc1ccc(C(c2ccc(F)cc2)N2CCN(C/C=C/c3ccccc3)CC2)cc1`, the molecule was called inactive.
The same measure for `Nc1c2c(nc3ccccc13)CCCC2O` (stereo not given): “inactive”; for `COC(=O)[C@@H](N)Cc1ccc(O)c(O)c1`: “inactive”.
On to `O=c1[nH]c(=O)n([C@H]2C[C@H](O)[C@@H](CO)O2)cc1Br`, for which the outcome was inactive.
With `Cc1ccc(=O)n(-c2ccccc2)c1`, the call was inactive.
Consider `C#CCN(C)CCCOc1ccc(Cl)cc1Cl`, for which the call was inactive.
In the case of `COc1cc(Cc2cnc(N)nc2N)cc(OC)c1OC`, the call was inactive.
`CN/C(=C\[N+](=O)[O-])NCCSCc1ccc(CN(C)C)o1`: the molecule was called inactive.
As to `CNCCC(Oc1ccccc1OC)c1ccccc1` (stereo not given), the call was inactive.
In the case of `COc1cc(C(=O)OCCCN2CCCN(CCCOC(=O)c3cc(OC)c(OC)c(OC)c3)CC2)cc(OC)c1OC`, the molecule was classed as inactive.
In the case of `C[N+](C)(C)CCCCCCCCCC[N+](C)(C)C`, the call was inactive.
As for `CCCCNC(=O)NS(=O)(=O)c1ccc(C)cc1`, the result was inactive.
Regarding `NC(=O)c1cn(Cc2c(F)cccc2F)nn1`, the molecule was classed as inactive.
For `CC(=O)OCC1=C(C(=O)O)N2C(=O)[C@@H](NC(=O)Cc3cccs3)[C@H]2SC1`, the result was inactive.
Turning to `N[C@@H](COP(=O)(O)O)C(=O)O`, the outcome was inactive.
For `CN=C(NC#N)NCCSCc1nc[nH]c1C`, the result was inactive.
The same measure for `CCN(CC)CCNC(=O)c1cc(S(C)(=O)=O)ccc1OC`: “inactive”.
Consider `COc1ccc([C@@H]2Sc3ccccc3N(CCN(C)C)C(=O)[C@@H]2OC(C)=O)cc1`, for which the outcome was inactive.
`CCCNC(C)C(=O)Nc1ccccc1C` (stereo not given): the outcome was inactive.
Take `CO[C@@]1(NC(=O)CSCC#N)C(=O)N2C(C(=O)O)=C(CSc3nnnn3C)CS[C@@H]21`: the call was inactive.
Turning to `CCn1nc(C(=O)O)c(=O)c2cc3c(cc21)OCO3`, the result was inactive.
Under `CC(C)NNC(=O)c1ccncc1` stands “inactive”; under `CCCCCCCC/C=C\CCCCCCCC(=O)NCc1ccc(O)c(OC)c1`, “inactive”.
Consider `CN(C)C(=O)Oc1ccc[n+](C)c1`, for which the outcome was inactive.
For the molecule `C=CCc1ccccc1OCC(O)CNC(C)C` (stereo not given), the result was inactive.
On to `O=C(O)CP(=O)(O)O`, for which the molecule was called inactive.
With `NS(=O)(=O)c1cc2c(cc1Cl)NC(C1CC3C=CC1C3)NS2(=O)=O` (stereo not given), the result was inactive.
With `CC(C)COCC(CN(Cc1ccccc1)c1ccccc1)N1CCCC1` (stereo not given), the molecule was classed as inactive.
Under `COC(=O)[C@H]1[C@H]2C[C@@H]3c4[nH]c5cc(OC)ccc5c4CCN3C[C@H]2C[C@@H](OC(=O)c2cc(OC)c(OC)c(OC)c2)[C@@H]1OC` stands “inactive”; under `O=C1CC2(CCCC2)CC(=O)N1CCCCN1CCN(c2ncccn2)CC1`, “inactive”.
Turning to `CCCCNc1ccc(C(=O)OCCN(C)C)cc1`, the result was inactive.
Under `Cc1ccc(S(=O)(=O)NC(=O)NN2CCCCCC2)cc1` stands “inactive”; under `c1cnc(N2CCN(Cc3ccc4c(c3)OCO4)CC2)nc1`, “inactive”; under `NC(=O)N1c2ccccc2C=Cc2ccccc21`, “inactive”.
As to `CC(C)(C)NCC(O)c1cc(O)cc(O)c1` (stereo not given), the molecule was classed as inactive.
